Records with an inconclusive call do not appear. A call without a number means that no potency is given here. Active and inactive are the calls of the source. The call rests on the fitted dose curve; in most records, active means well fitted cell-killing curve with a large enough effect; inconclusive means small, poorly fitted or top-dose-only effect, or effect the other way; inactive means no such curve, though single readings can be large or run the other way.
Assay: Quantitative High-Throughput drug screen in 47 multiple myeloma cell lines against the NCATS MIPE library collection: OPM2_DSMZ cell viability assay (AID 1919872); further: nearly all actives have a fitted effect of over 30% in size
Conditions: OPM2 myeloma viability, CellTiter-Glo ATP luminescence, 48 h; series mostly up to 45.8 µM
Text: PI: Beverly A. Mock Ph.D.
Laboratory of Cancer Biology and Genetics,
Center for Cancer Research, National Cancer Institute,
National Institute of Health, Bethesda, Maryland
Drug resistance and disease progression are common in multiple myeloma (MM) patients, underscoring the need for new therapeutic combinations. […] We hypothesized that effective combinations would reduce MYC expression and enhance p16 activity. […] These preclinical data identify potentially useful drug combinations for evaluation in drug-resistant MM and reveal potential mechanisms of combined drug sensitivity.
Described herein is the primary MIPE qHTS used to cherrypick compounds. Validated compounds were then further tested for potential synergistic activiy.
[1] Peat TJ, Gaikwad SM, Dubois W, Gyabaah-Kessie N, Zhang S, Gorjifard S, Phyo Z, Andres M, Hughitt VK, Simpson RM, Miller MA, Girvin AT, Taylor A, Williams D, D'Antonio N, Zhang Y, Rajagopalan A, Flietner E, Wilson K, Zhang X, Shinn P, Klumpp-Thomas C, McKnight C, Itkin Z, Chen L, Kazandijian D, Zhang J, Michalowski AM, Simmons JK, Keats J, Thomas CJ, Mock BA. Drug combinations identified by high-throughput screening promote cell cycle transition and upregulate Smad pathways in myeloma. Cancer Lett. 2023 Aug 1;568:216284. doi: 10.1016/j.canlet.2023.216284. Epub 2023 Jun 24. PMID: 37356470; PMCID: PMC10408729.
SEQUENCE No. (e.g., 1, 2, 3, etc.); […] (e.g., Cells, Incubation, Reagent, etc.); VALUE and DESCRIPTION.
1; Cells; 5 uL; white, solid bottom 1536-well Greiner assay plate.
2; Compounds; 23 nL; Kalypsis pin tool (Wako USA) equipped with a 1536-well pin head to transfer to the assay plates.
3; Incubation; 48 hours; 37C incubation.
4; Reagent;5uL; CellTiter Glo (Promega).
5; Detector; 425V; Luminescence; Viewlux PerkinElmer.
NOTES (numbers refer to Sequence numbers above)
1. The cell-based screening methods employed in this study were like those previously published. Briefly, the corresponding myeloma cell lines were screened in 1,536-well plates with 500 cells, 5-uL per well for inhibition of cell viability (assessed by measuring ATP levels with CellTiterGlo).
2. NCATS MIPE 4.0 library of approved and investigational drugs were added using the Kalypsis pin tool. Wells treated with DMSO only for 100% viability and media only wells for 0% viability were used as controls.
3. The assay plates were covered and incubated for 48 hours in a 37C, 5% CO2 incubator with controlled humidity.
4. After 48 hours, CellTilter-GloTM luminescent substrate mix (Promega) reagent was added to the assay plate and plates we incubated for 5 min at room temperature.
5. Signal was measured as median relative luminescence units on a ViewLux (PerkinElmer) multiplate reader.
[1] Heske CM, Davis MI, Baumgart JT, Wilson K, Gormally MV, Chen L, Zhang X, Ceribelli M, Duveau DY, Guha R, Ferrer M, Arnaldez FI, Ji J, Tran HL, Zhang Y, Mendoza A, Helman LJ, Thomas CJ. Matrix Screen Identifies Synergistic Combination of PARP Inhibitors and Nicotinamide Phosphoribosyltransferase (NAMPT) Inhibitors in Ewing Sarcoma. Clin Cancer Res. 2017 Dec 1;23(23):7301-7311. doi: 10.1158/1078-0432.CCR-17-1121. Epub 2017 Sep 12. PMID: 28899971; PMCID: PMC6636827.
Potency means the concentration at half of the fitted maximal effect.

Row | Compound | Potency
1 | C[C@@H]1[C@@H](C(=O)C[C@H]2O[C@@H]3O[C@]4(C)CC[C@@H]5[C@H](C)CC[C@@H]([C@H]2C)[C@@]35OO4)O[C@@H]2O[C@]3(C)CC[C@H]4[C@H](C)CC[C@@H]1[C@@]24OO3 | 0.372 µM (active)
2 | CC(C)CC(N(C)C)C1(c2ccc(Cl)cc2)CCC1 (configuration not stated) | inactive
3 | CN(C)[C@@H]1C(=O)C(C(N)=O)=C(O)[C@@]2(O)C(=O)C3=C(O)c4c(O)cccc4[C@@](C)(O)[C@H]3C[C@@H]12 | 16.6 µM (active)
4 | Fc1ccc(C(OCCN2CCN(CCCc3ccccc3)CC2)c2ccc(F)cc2)cc1 | 23.5 µM (active)
5 | CN1CCN(C(=O)O[C@H]2c3nccnc3C(=O)N2c2ccc(Cl)cn2)CC1 | inactive
6 | Cc1cc(SCc2sc(-c3ccc(C(F)(F)F)c(F)c3)nc2C)ccc1OCC(=O)O | inactive
7 | COC[C@H]1OC(=O)c2coc3c2[C@@]1(C)C1=C(C3=O)C2CCC(=O)[C@@]2(C)C[C@H]1OC(C)=O (some centres not stated) | 10.5 µM (active)
8 | O=P1(NCCCl)OCCCN1CCCl (configuration not stated) | inactive
9 | CNC(=O)c1ccc(N2C(=S)N(c3ccc(C#N)c(C(F)(F)F)c3)C(=O)C23CCC3)cc1F | inactive
10 | COc1ccc2c(c1OC)CN1CCc3cc4c(cc3C1C2)OCO4 (configuration not stated) | inactive
11 | COc1ccc(C(=O)c2c(C)n(CCN3CCOCC3)c3ccccc23)cc1 | inactive
12 | O=C(O)C(=O)c1cn(Cc2ccccc2)c2ccc(-c3ccc(OC(F)(F)F)cc3)cc12 | inactive
13 | C=C(C)[C@H]1Cc2c(ccc3c2O[C@@H]2COc4cc(OC)c(OC)cc4[C@@H]2C3=O)O1 | 4.69 µM (active)
14 | Cc1cccc(C)c1NC(=O)CN1CCCC1=O | inactive
15 | COC[C@@H](NC(C)=O)C(=O)NCc1ccccc1 | inactive
16 | N[C@@H](Cc1ccc(N(CCCl)CCCl)cc1)C(=O)O | 18.7 µM (active)
17 | CCCC(C)(COC(N)=O)COC(=O)NC(C)C (configuration not stated) | inactive
18 | CN(C)CCN(C)CCc1ccc(Cl)c(Cl)c1 | inactive
19 | CNCC(O)c1ccc(O)cc1 (configuration not stated) | inactive
20 | CN(C)CCc1ccc(O)cc1 | inactive
21 | NCC1(CC(=O)O)CCCCC1 | inactive
22 | C#CCN(C)[C@H](C)Cc1ccccc1 | inactive
23 | COC1(CS(=O)c2ccccc2)CCN(CCc2c[nH]c3ccc(F)cc23)CC1 (configuration not stated) | inactive
24 | O=C1CC[C@@]2(O)[C@H]3Cc4ccc(O)c5c4[C@@]2(CCN3CC2CC2)[C@H]1O5 | inactive
25 | O=c1[nH]c2ccccc2n1CCCN1CCC(n2c(=O)[nH]c3cc(Cl)ccc32)CC1 | inactive
26 | COc1ccc(C(CN(C)C)C2(O)CCCCC2)cc1 (configuration not stated) | inactive
27 | CC1=C2C[C@@H]3[C@@H](CC=C4C[C@@H](O)CC[C@@]43C)[C@@H]2CC[C@]12O[C@H]1C[C@H](C)CN[C@H]1[C@H]2C | inactive

Source: PubChem BioAssay (NCATS)
